These results are taken from PubChem BioAssay (EPA / NIEHS).

Inconclusive results are not listed. Activity calls are given as the source filed them. The calls were made as follows, unless noted: active = hit-call score of the fitted dose curve at least 0.9, where 1 is the maximum; inactive = score below 0.9.

Chain of E-selectin (Homo sapiens) (P16581 whole entry, looked up): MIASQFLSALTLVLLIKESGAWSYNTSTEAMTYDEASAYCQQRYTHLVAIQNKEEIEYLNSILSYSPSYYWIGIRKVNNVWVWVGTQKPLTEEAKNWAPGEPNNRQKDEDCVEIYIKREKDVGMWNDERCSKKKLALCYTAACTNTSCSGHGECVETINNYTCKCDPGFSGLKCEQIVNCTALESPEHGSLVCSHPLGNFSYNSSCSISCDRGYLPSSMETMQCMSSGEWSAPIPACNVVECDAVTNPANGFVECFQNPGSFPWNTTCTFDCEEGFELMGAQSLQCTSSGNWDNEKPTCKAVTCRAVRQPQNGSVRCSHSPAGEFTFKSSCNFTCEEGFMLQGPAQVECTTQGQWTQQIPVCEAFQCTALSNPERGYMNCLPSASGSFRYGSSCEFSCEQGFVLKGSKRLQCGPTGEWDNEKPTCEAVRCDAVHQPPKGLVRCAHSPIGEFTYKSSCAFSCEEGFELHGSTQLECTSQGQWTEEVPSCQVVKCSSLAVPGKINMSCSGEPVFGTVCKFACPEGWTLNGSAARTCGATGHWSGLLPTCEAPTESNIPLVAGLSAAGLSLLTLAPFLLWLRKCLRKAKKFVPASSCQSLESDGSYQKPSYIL

Read-out in one experiment: E-selectin (Homo sapiens) (UniProt P16581)
Description: BSK_3C_Eselectin: BioMAP Diversity Plus: 3C Assay for Eselectin Biomarker Activity (AID 2283015).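 As to outcome: cell surface E-selectin protein quantified by ELISA 24 h after dosing.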 The note with it: primary human endothelial cells (HUVEC); actives raise or lower the signal. The procedure, abridged: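 Endpoint derived by bidirectional fitting against DMSO vehicle; signal is ELISA-detected E-selectin from primary HUVEC at 24 h post-dosing, with parallel SRB staining (0.1% SRB, 560 nm) flagging cytotoxicity.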
With `Cc1ccc([N+](=O)[O-])cc1N`, the result was inactive.

`C=CC(=O)NCOCCCC`: the result was inactive.

Turning to `CCCCCCCCCCCC(C)=O`, the AC50 was 33.7 µM (active).

As to `CCOC(=O)C1=NOC(c2ccccc2)(c2ccccc2)C1`, the outcome was inactive.

Read-out in the next experiment: Interleukin-1 alpha (IL1a), IL1A (gene 3552)
Description: BSK_BE3C_IL1a: BioMAP Diversity Plus: BE3C Assay for Interleukin-1 alpha (IL1a) Biomarker Activity (AID 2283016). The note with it: primary human bronchial epithelial cells; actives raise or lower the signal. Put shortly:
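IL-1a measured by ELISA after 24 h treatment of human primary bronchial epithelial cells, with gain or loss of signal fitted versus DMSO. Parallel cultures stained with SRB gauge overt cytotoxicity.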
In the case of `Nc1nc(N)nc(-c2ccccc2)n1`, the result was inactive.

Regarding `Cc1ccc([N+](=O)[O-])cc1N`, the outcome was inactive.

For `C=CC(=O)NCOCCCC`, the result was inactive.

For the compound `CCCCCCCCCCCC(C)=O`, the AC50 is 20 µM (active).

With `CCOC(=O)C1=NOC(c2ccccc2)(c2ccccc2)C1`, the AC50 was 0.129 µM (active).

Regarding `CC(C)C(=O)OCCc1ccccc1`, the result was inactive.

`CC(C)[N+](C)(CCOC(=O)C1c2ccccc2Oc2ccccc21)C(C)C`: the outcome was inactive.

For `Oc1ccc(/C=C/c2cc(O)cc(O)c2)cc1`, the AC50 was 10.1 µM (active).

For `C=CCCCCCCCCC=O`, the result was inactive.

`C=C(C)C(=O)OCCCCCCCCCCCC`: the result was inactive.

Consider `CC(C)c1cccc(C(C)C)c1N`, for which the result was inactive.

Turning to `CCOC(=O)/C=C\C(=O)OCC`, the outcome was inactive.

For the compound `CC=C(C)C(C)=O`, the outcome was inactive.

Read-out in the next experiment: Monocyte Chemoattractant Protein-1 (MCP1), CCL2 (gene 6347)
Description: BSK_3C_MCP1: BioMAP Diversity Plus: 3C Assay for Monocyte Chemoattractant Protein-1 (MCP1) Biomarker Activity (AID 2283017). The note with it: primary human endothelial cells (HUVEC); actives raise or lower the signal. The procedure, abridged:
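Using human vascular primary endothelium, researchers measured MCP-1 by ELISA 24 h after treatment, with DMSO serving as negative control for bidirectional fitting.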
Consider `Nc1nc(N)nc(-c2ccccc2)n1`, for which the result was inactive.

As for `Cc1ccc([N+](=O)[O-])cc1N`, the outcome was inactive.

Take `C=CC(=O)NCOCCCC`: the outcome was inactive.

As for `CCCCCCCCCCCC(C)=O`, the AC50 was 31.3 µM (active).

`CCOC(=O)C1=NOC(c2ccccc2)(c2ccccc2)C1`: the result was inactive.

In the case of `CC(C)C(=O)OCCc1ccccc1`, the result was inactive.

For the compound `CC(C)[N+](C)(CCOC(=O)C1c2ccccc2Oc2ccccc21)C(C)C`, the result was inactive.

Turning to `Oc1ccc(/C=C/c2cc(O)cc(O)c2)cc1`, the AC50 was 20 µM (active).

Regarding `C=CCCCCCCCCC=O`, the outcome was inactive.

Regarding `C=C(C)C(=O)OCCCCCCCCCCCC`, the result was inactive.

As for `CC(C)c1cccc(C(C)C)c1N`, the result was inactive.

With `CCOC(=O)/C=C\C(=O)OCC`, the result was inactive.

For `CC=C(C)C(C)=O`, the result was inactive.

Read-out in another experiment: Human Leukocyte Antigen - DR isotype (HLADR), HLA-DRA (gene 3122)
Description: BSK_3C_HLADR: BioMAP Diversity Plus: 3C Assay for Human Leukocyte Antigen - DR isotype (HLADR) Biomarker Activity (AID 2283019).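 As to outcome: ELISA of cell-surface HLA-DR on HUVEC 24 h after dosing.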 The note with it: primary human endothelial cells (HUVEC); actives raise or lower the signal. Put shortly: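 Compound added to primary HUVEC cultures, 24 h incubation, then HLA-DR determined by ELISA; endpoint derived by bidirectional fitting relative to DMSO negative control.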
Turning to `Nc1nc(N)nc(-c2ccccc2)n1`, the result was inactive.

Take `Cc1ccc([N+](=O)[O-])cc1N`: the outcome was inactive.

Turning to `C=CC(=O)NCOCCCC`, the outcome was inactive.

`CCCCCCCCCCCC(C)=O`: the AC50 is 32.5 µM (active).

With `CCOC(=O)C1=NOC(c2ccccc2)(c2ccccc2)C1`, the result was inactive.

Take `CC(C)C(=O)OCCc1ccccc1`: the result was inactive.

Turning to `CC(C)[N+](C)(CCOC(=O)C1c2ccccc2Oc2ccccc21)C(C)C`, the outcome was inactive.

As for `Oc1ccc(/C=C/c2cc(O)cc(O)c2)cc1`, the concentration at half-maximal activity (AC50) is 20 µM (active).

Consider `C=CCCCCCCCCC=O`, for which the result was inactive.

As for `C=C(C)C(=O)OCCCCCCCCCCCC`, the result was inactive.

With `CC(C)c1cccc(C(C)C)c1N`, the half-maximal activity concentration (AC50) was 38.2 µM (active).

Consider `CCOC(=O)/C=C\C(=O)OCC`, for which the AC50 was 32.5 µM (active).

For `CC=C(C)C(C)=O`, the outcome was inactive.

Read-out in the next experiment: Interleukin-8 (IL8), CXCL8 (gene 3576)
Description: BSK_3C_IL8: BioMAP Diversity Plus: 3C Assay for Interleukin-8 (IL8) Biomarker Activity (AID 2283020). The note with it: primary human endothelial cells (HUVEC); actives raise or lower the signal. Put shortly: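 IL-8 was measured by ELISA in HUVEC cultures 24 h after chemical dosing, with gain or loss of signal fitted relative to DMSO. Parallel SRB total-protein staining tracked overt cytotoxicity.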
Take `CC(C)C(=O)OCCc1ccccc1`: the result was inactive.

In the case of `CC(C)[N+](C)(CCOC(=O)C1c2ccccc2Oc2ccccc21)C(C)C`, the outcome was inactive.

For `CC(C)c1cccc(C(C)C)c1N`, the result was inactive.

Consider `CCOC(=O)/C=C\C(=O)OCC`, for which the outcome was inactive.

As for `CC=C(C)C(C)=O`, the result was inactive.

Read-out in another experiment: Monokine induced gamma interferon (MIG), CXCL9 (gene 4283)
Description: BSK_3C_MIG: BioMAP Diversity Plus: 3C Assay for Monokine induced gamma interferon (MIG) Biomarker Activity (AID 2283021).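 As to AC50: MIG protein level measured by immunoassay in the treated endothelial cultures.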 The note with it: primary human endothelial cells (HUVEC); actives raise or lower the signal. Put shortly:
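ELISA measurement of MIG in human umbilical vein endothelial cells 24 h after treatment. Cytotoxicity tracked by SRB staining in parallel cultures; gain or loss of signal fitted relative to DMSO.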
In the case of `Nc1nc(N)nc(-c2ccccc2)n1`, the result was inactive.

In the case of `Cc1ccc([N+](=O)[O-])cc1N`, the outcome was inactive.

For the compound `C=CC(=O)NCOCCCC`, the outcome was inactive.

As for `CCCCCCCCCCCC(C)=O`, the concentration at half-maximal activity (AC50) was 35 µM (active).

Consider `CCOC(=O)C1=NOC(c2ccccc2)(c2ccccc2)C1`, for which the result was inactive.

With `CC(C)C(=O)OCCc1ccccc1`, the outcome was inactive.

In the case of `CC(C)[N+](C)(CCOC(=O)C1c2ccccc2Oc2ccccc21)C(C)C`, the outcome was inactive.

Take `Oc1ccc(/C=C/c2cc(O)cc(O)c2)cc1`: the result was inactive.

With `C=CCCCCCCCCC=O`, the outcome was inactive.

Turning to `C=C(C)C(=O)OCCCCCCCCCCCC`, the outcome was inactive.

`CC(C)c1cccc(C(C)C)c1N`: the result was inactive.

`CCOC(=O)/C=C\C(=O)OCC`: the result was inactive.

Regarding `CC=C(C)C(C)=O`, the outcome was inactive.

The target of a further experiment is human Vitamin D Receptor (VDR), VDR (gene 7421) (UniProt P11473). Description: ATG_VDR_TRANS: Attagene TRANS-FACTORIAL HepG2 Assay for human Vitamin D Receptor (VDR) (AID 2283022; active = hit-call score of the fitted dose curve at least 0.9, where 1 is the maximum).
Chain of human Vitamin D Receptor (VDR), VDR (gene 7421) (P11473 whole entry, looked up): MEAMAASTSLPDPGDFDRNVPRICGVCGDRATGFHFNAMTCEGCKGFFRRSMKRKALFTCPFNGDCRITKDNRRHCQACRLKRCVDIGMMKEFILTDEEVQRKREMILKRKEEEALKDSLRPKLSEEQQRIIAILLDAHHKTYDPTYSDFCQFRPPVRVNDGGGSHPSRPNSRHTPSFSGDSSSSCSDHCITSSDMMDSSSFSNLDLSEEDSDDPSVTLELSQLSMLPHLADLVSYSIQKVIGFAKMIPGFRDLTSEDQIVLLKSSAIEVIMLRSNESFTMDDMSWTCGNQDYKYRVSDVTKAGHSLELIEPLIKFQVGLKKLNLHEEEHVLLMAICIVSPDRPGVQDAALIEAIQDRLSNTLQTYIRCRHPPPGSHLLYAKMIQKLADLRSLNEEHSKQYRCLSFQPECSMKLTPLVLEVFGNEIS
Settings: not given
Put shortly: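 Multiplexed TRANS reporter in HepG2; 24 h treatment; reporter mRNA by RT-PCR plus capillary electrophoresis; upregulation scored relative to DMSO.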
As to `Nc1ccc(O)c([N+](=O)[O-])c1`, the call was inactive.

Consider `CC1(C)C(=O)N(CO)C(=O)N1CO`, for which the call was inactive.

With `Cc1ccccc1CCO`, the compound was classed as inactive.

As to `Cc1ccc([N+](=O)[O-])cc1N`, the call was inactive.

With `C=CC(=O)NCOCCCC`, the call was inactive.

Turning to `O=C(C=Cc1ccccc1)OCCc1ccccc1`, the call was inactive.

For the compound `CCCCCCCCCCCC(C)=O`, the compound was called inactive.

Turning to `CCCCC(CC)COC(=O)/C=C/c1ccc(OC)cc1` (centres undefined), the call was inactive.

On to `CCOC(=O)C1=NOC(c2ccccc2)(c2ccccc2)C1`, for which the call was inactive.

For the compound `CC(=O)OC1CCCCC1`, the compound was called inactive.

Turning to `CC(C)[N+](C)(CCOC(=O)C1c2ccccc2Oc2ccccc21)C(C)C`, the compound was called inactive.

For the compound `C=CC(=O)OCCCCCCCCCC`, the compound was called inactive.

As to `CC(C)(CO)C(O)C(=O)NCCCO` (centres undefined), the result was inactive.

Consider `Oc1ccc(/C=C/c2cc(O)cc(O)c2)cc1`, for which the compound was called inactive.

For `C=C(C)C(=O)OCCCCCCCCCCCC`, the call was inactive.

Read-out in another experiment: not listed separately
Description: BSK_3C_SRB: Viability Assessment in the BioMAP Diversity Plus: 3C Assay (AID 2283023).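 Also: cells read 24 h after compound dosing; fitted both ways against DMSO so a hit may be signal rise or drop.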 The note with it: primary human endothelial cells (HUVEC). Put shortly: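 Overt cytotoxicity is gauged in parallel confluent HUVEC cultures by SRB total-protein staining at the time of biomarker measurement, 24 h after dosing. Gain or loss of signal is fitted versus DMSO.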
In the case of `Nc1nc(N)nc(-c2ccccc2)n1`, the result was inactive.

Consider `Cc1ccc([N+](=O)[O-])cc1N`, for which the outcome was inactive.

For `C=CC(=O)NCOCCCC`, the outcome was inactive.

On to `CCCCCCCCCCCC(C)=O`, for which the concentration at half-maximal activity (AC50) is 29.9 µM (active).

`CCOC(=O)C1=NOC(c2ccccc2)(c2ccccc2)C1`: the outcome was inactive.

For `CC(C)C(=O)OCCc1ccccc1`, the result was inactive.

Turning to `CC(C)[N+](C)(CCOC(=O)C1c2ccccc2Oc2ccccc21)C(C)C`, the result was inactive.

As to `Oc1ccc(/C=C/c2cc(O)cc(O)c2)cc1`, the result was inactive.

Consider `C=CCCCCCCCCC=O`, for which the result was inactive.

`C=C(C)C(=O)OCCCCCCCCCCCC`: the result was inactive.

For the compound `CC(C)c1cccc(C(C)C)c1N`, the outcome was inactive.

`CCOC(=O)/C=C\C(=O)OCC`: the outcome was inactive.

As for `CC=C(C)C(C)=O`, the result was inactive.

One may read the AC50 as the concentration at which the activity in the assay is half-maximal.
